ChEMBL document CHEMBL3988442, “University of Dundee, Small-Polar-MMV Screening Library” (2021)
Screen size: about 48,000 compounds; about 13,000 (27%) showed an effect of 50% or more. This is one part of the list.

System: Wolbachia pipientis
Assay: Anti-Wolbachia Cell-Based Screen
Format: functional
Parameters: scale not given: in the data most compounds retested in dose-response had high values
Settings: 5 µM

Compound	Percent Effect [%]
O=C(C1CCCC1)N1CC2(CCN(C3COC3)C2)OCc2ccccc21 (configuration not stated)	114.9
O=C1CC(c2cccnc2)C2(CCN(C(=O)N3CCOCC3)CC2)N1 (configuration not stated)	18.29
CCS(=O)(=O)c1ccc(NCc2csc(C(C)C)n2)cc1	5.353
CC(C)c1n[nH]c(C2CN(CCc3cccs3)CCO2)n1 (configuration not stated)	96.38
COCc1noc(C2(c3ccc(OC)cc3)CCOCC2)n1	-14.42
O=C(c1cn(-c2cc(N3CCSCC3)ncn2)cn1)N1CCSCC1	23.31
CN(CCc1ccccc1)Cc1cnc(C2(C)CCCCO2)nc1 (configuration not stated)	153.2
CCN(Cc1ccoc1)C(=O)Nc1ccccc1CN(C)C(C)=O	-2.695
CN1CC2(CCN(C(=O)c3ccc4nccnc4c3)CC2)CC1=O	-6.042
O=C1NCC2(CCCN(C(=O)Nc3ccc4scnc4c3)CC2)O1 (configuration not stated)	-9.08
Cc1ncsc1-c1nc(-c2cccc(CN3CCOCC3)c2)no1	1.772
CCN1CCn2c(C)cnc2C12CCN(C(=O)Cc1ccccc1)CC2.O=C(O)C(F)(F)F.O=C(O)C(F)(F)F	97.89
CN1CCC(c2cccc(CCC(=O)NCC(N)=O)n2)CC1	102.3
O=C(c1ccncc1)N1CCc2ncnc(C3CCOC3)c2CC1 (configuration not stated)	1.428
CCN1CCN(S(=O)(=O)c2c[nH]c(C(C)C)n2)c2ccccc21	-17.2
CC(=O)N1[C@H](Cn2cncn2)C[C@@H]2CN(c3ccc(C)nn3)CC[C@@H]21	0.7192
CC(C)Cc1noc(CN(C)C[C@]2(O)CCCN3CCCC[C@@H]32)n1	1.802
CC(NC(=O)C1CCN(S(N)(=O)=O)CC1)c1cccc(OC(F)F)c1 (configuration not stated)	6.374
CCc1cc(N(C)Cc2noc(CC(C)C)n2)ncn1	121.1
CC1CN(C)c2ccccc2CN1C(=O)NCc1ccon1 (configuration not stated)	0.2534
CNCCN1C(=O)CC[C@H]2CN(c3cnc4ccccc4n3)CC[C@H]21	-7.782
COc1cccc(NC(=O)N2CCC(O)(C(F)(F)F)C2)c1 (configuration not stated)	-18.52
CC(C)N1CCC2(CC1)CN(C)C(=O)C[C@H]2C(F)(F)F	-3.989
Cc1ccc(C(C(=O)NCCc2nc(C)cc(=O)[nH]2)N(C)C)cc1 (configuration not stated)	-13.39
CCOCCCNC(=O)Nc1ccc(F)c(C(N)=O)c1	144.9

Compound	Percent Effect [%]
CCOc1ncnc2c1CCN(S(=O)(=O)c1ccccc1)CC2	89.01
Cc1ccc2c(c1)OCCN2C(=O)c1ccc(=O)n(C)c1	10.97
CCNC(=O)CN(CC)C(=O)Cc1csc(C(C)C)n1	11.15
O=c1oc(-c2ccc(F)cc2)nn1CCS(=O)(=O)c1ccccc1	3.372
Cc1cc(C)nc(N2CC=C[C@H]2C(=O)NCc2ccc3c(c2)OCO3)n1	114.7
c1cc(CNCC2CNc3ccnn3C2)cc(OC2CCCCC2)n1 (configuration not stated)	87.88
CCCc1nnsc1C(=O)N1CCN(CC(C)O)CC1.Cl (configuration not stated)	3.712
COc1ccccc1-n1nc(C(C)C)nc1Cc1nnc(N)s1	123.2
CC(C)c1nc(C2CCCN2c2ccnc(C3CCCC3)n2)no1 (configuration not stated)	0.08889
O=C(NCC1(N2CCOCC2)CCSC1)Nc1ccncc1 (configuration not stated)	-3.46
CNC(=O)N1CCC2(CC1)CN(C)Cc1cc(F)ccc12.Cl	24.69
CCCc1nnc(N2CCN(C3CCCC3)CC2)o1	-0.2431
CC(c1nc(C2CC2)no1)N1CCN(CCc2ccncc2)CC1 (configuration not stated)	-3.98
Cc1ccc(N2CC[C@H]3OCC[C@@]3(C(=O)NC(C)C)C2)nn1.O=C(O)C(F)(F)F	-2.332
CCC(=O)NCc1cc(Br)ccc1OC(F)F	-1.176
c1ccc(-c2cc(CN3CCCC(Cn4cncn4)C3)on2)cc1 (configuration not stated)	156.9
O=C(C1CCOCC1)N1C[C@H](OCc2cccnc2)[C@H]2COC[C@H]21	112.8
CCS(=O)(=O)N1CCC2(CC(=O)N(c3cncnc3)C2)C1 (configuration not stated)	-9.187
COc1ccc(OC)c(CCNc2ncc(S(N)(=O)=O)s2)c1	-19.79
Cc1noc(C2(C)CCCN(C(=O)C(C)C)C2)n1 (configuration not stated)	123
CCNc1ncc(CN2C[C@@H](C(=O)O)[C@H](C3CC3)C2)cn1	-13.99
Cc1cccc2c1OCCCC2NCc1nnc2n1CCCCC2 (configuration not stated)	-7.858
COc1ccc(C(=O)N2CCN(C(=O)Cn3nccc3C)CC2)cc1	4.431
CNc1cnc(CC2COCCN(Cc3cccc(C)n3)C2)cn1 (configuration not stated)	107
CC(C(=O)NCCCN1CCCCCC1=O)n1cncn1 (configuration not stated)	-4.192

Compound	Percent Effect [%]
CCCN(CC(F)(F)F)C(=O)c1cc(F)cc2[nH]cnc12	-1.946
OC(CNC1CCOCC1)c1cccc(OCc2ccccc2)c1 (configuration not stated)	100.2
Cc1cc(C)c(CNC(=O)N2CCC(N3CCCCC3)CC2)c(=O)[nH]1	-48.68
CO[C@@H]1CN(c2ccccc2)S(=O)(=O)[C@@]12CCN(C(=O)N(C)C)C2	88.6
O=C(NCCCN1CCOCC1)C1CCCN(Cc2ccco2)C1 (configuration not stated)	1.976
CCC(=O)N1CCN(c2cc(N(C)C)cnn2)CC1	6.449
COc1ccc(NC(=O)c2cnc(N(C)C3CCCCC3)nc2N)cc1	-20.25
CCn1cc(CN2CCCC3(CCC(=O)N(CCC(C)C)C3)C2)cn1 (configuration not stated)	-5.478
Cc1cc(C)n(C2CCCN(C(=O)c3cc(C(N)=O)cs3)C2)n1 (configuration not stated)	143.1
CN(CCCc1cnn(C)c1)C(=O)Nc1cccc(C#N)c1	-5.075
Cc1cnc(CC2COCCN(Cc3nccn3C)C2)cn1 (configuration not stated)	117.2
Cc1ccc(CN2CCCn3c(nc(CN4CCCC4)cc3=O)C2)s1.O=C(O)C(F)(F)F.O=C(O)C(F)(F)F	-4.249
O=C(c1cccnc1O)N1CCCC2(C=Cc3ccccc3O2)CC1 (configuration not stated)	2.5
CCS(=O)(=O)N1CC(=O)N(Cc2ccccc2OC)CC(O)C1 (configuration not stated)	89.74
CCn1cc(Cn2cc(Cl)c(N)n2)c(C)n1	11.61
COc1cccc(CC(=O)NCC(Cc2ccc(F)cc2)C(N)=O)c1 (configuration not stated)	112.8
COCCCN1C(=O)CC[C@H]2CN(Cc3ccc4occc4c3)CC[C@H]21	-8.694
CN1CCC(N2C[C@H](O)C[C@H]2c2nc(Cc3ccccc3)no2)CC1	-1.075
O=C(N[C@@H]1CN(Cc2ccc3c(c2)OCO3)[C@@H]2CCCO[C@@H]21)C1CC1	-19.8
Cc1cc(C(=O)N2CCC(O)(Cn3c(C)cc4ccncc43)CC2)on1	79.54
COC(=O)CCNC(=O)c1nnn(-c2ccccc2)c1C(F)(F)F	-9.818
O=C(O)CNC(=O)Cc1csc(-c2cccc(Cl)c2)n1	95.07
CCOc1ncccc1CNC(=O)NC1CCOc2ccccc21 (configuration not stated)	109.6
COc1ccc(C(=O)NCc2cc(N3CCOCC3)ncn2)o1	-2.324
Cc1nc(CN2CC[C@@H]3[C@@H](CCC(=O)N3CCc3c[nH]cn3)C2)co1	-20.08

Compound	Percent Effect [%]
CC(OCc1ccccc1)C(=O)NC1CCN(CC(N)=O)CC1 (configuration not stated)	-2.8
Cc1ccc(CN2CCOC3(COCCN(C(C)C)C3)C2)o1.O=C(O)C(F)(F)F.O=C(O)C(F)(F)F (configuration not stated)	-26.11
CCOC1COC2(CCN(S(=O)(=O)c3cccc(F)c3)CC2)C1 (configuration not stated)	-12.88
CCCc1cc(=O)n(CC(N)=O)c(-n2nc(C)cc2C)n1	12.11
CO[C@@H]1CN(c2ccccc2)S(=O)(=O)[C@@]12CCN(C)C2	121.6
CC(C)n1cc(CN(C)C[C@@H]2CCCN3CCCC[C@H]23)cn1	12.76
O=C(CCNc1ncccn1)N1CCCC(n2ccnc2)C1 (configuration not stated)	-7.544
N#Cc1c(Cl)nsc1N1CCN(CC2CCCCC2)CC1	3.475
c1coc(-c2nc3c(c(NCc4n[nH]c5c4CCC5)n2)CCNCC3)c1	-11.22
CC(C)(C)c1nc(CC(=O)NC2CCN(C3CC3)C2)cs1 (configuration not stated)	-2.238
COC[C@@H]1CCCN1C(=O)c1cc(-c2ccc(OC)cc2)n[nH]1	-15.89
O=C(CN1CCN(c2ccccc2F)CC1)Nc1ccc(Cl)cn1	4.247
CC(C)NC(=O)N1CCCn2cnc(CO)c2C1.O=C(O)C(F)(F)F	89.15
CC1CCC(NS(=O)(=O)CC(=O)NCC2CCC2)CC1 (configuration not stated)	101.5
Cc1c(CNC(=O)c2cn(CCC3CCCCN3)nn2)cnn1C (configuration not stated)	10.08
CCOC(C)c1nc(Cn2cc(C)cn2)cs1 (configuration not stated)	-10.7
O=C(CCn1ccc2ccccc21)N1CCC(Nc2cccnc2)CC1	-9.935
COCCO[C@H]1CCN(C(=O)c2cnoc2C)[C@H]1Cc1cnn(C)c1	-37.67
CCN(CCO)Cc1cn(-c2cccc(F)c2)nc1-c1ccc(C)o1	11.71
CCOC(=O)C1CCN(C(=O)CN2CCCC2c2ccsc2)CC1 (configuration not stated)	0.9272
O=C(Cc1ccc(F)cc1)NCCNS(=O)(=O)C1CCCC1	108.3
CN1CCCCC12Cc1ccccc1CN(C(=O)c1ccccc1)C2 (configuration not stated)	117.9
